The values below come from PubChem BioAssay (NCATS).

In one assay the test system is PA-1. The experiment in a line: Primary qHTS to identify gynecologic anti-cancer compounds using libraries of approved drugs and bioactive compounds (AID 1345084). Note: % is set by controls: 0 for no effect and ±100 for the full control effect; nearly all actives have a fitted effect of over 55% in size. To be noted: Gynecologic cancer cell panel viability, ATPlite luminescence, 48 h; series mostly up to 57.5 µM. In a few lines: (§1)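 Luminescence from the ATPlite ATP-monitoring reagent indicates viable cell number; lower signal means cytotoxicity. Cells received compound 16 h after seeding and were exposed for 48 h across five concentrations.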
Background: qHTS replaces the single test concentration by a dilution series.

Another assay relates to SKOV3. Described as above. To be noted: Gynecologic cancer cell panel viability, ATPlite luminescence, 48 h; series mostly up to 57.5 µM. The gist of the method: as §1
Background: ATP-based viability assays read luminescence as a measure of living cells.

Another assay has as its system Tov-21-G. The assay is described as above. To be noted: Gynecologic cancer cell panel viability, ATPlite luminescence, 48 h; series mostly up to 57.5 µM. In a few lines: as §1
For a further assay, the system named is Tov112D. The assay is described as above. To be noted: Gynecologic cancer cell panel viability, ATPlite luminescence, 48 h; series mostly up to 57.5 µM. In a few lines:
as §1

Assay [1] is described as follows: Drug repurposing screens with cells derived from glioblastoma tumor samples (AID 1345199). For activity, negative = cell killing: % is set by controls: 0 for no effect and ±100 for the full control effect. Note: nearly all actives have a fitted effect of over 40% in size. Note: potency is the fitted concentration of half-maximal effect. As to conditions: GBM patient neurospheres viability, ATP luminescence, 48 h. In a few lines:
(§2)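 Primary testing used CD133+ neurospheres from four GBM patients, seven concentrations, 48 h exposure and ATP-based viability; confirmation added three slower-growing patient lines.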

A further assay deals with astro. Described as above. As to conditions: viability, ATP luminescence, 48 h; series mostly up to 45.9 µM. In a few lines:
as §2

For assay [2], the target named is Nuclear receptor subfamily 1 group I member 2 (Rattus norvegicus) (UniProt Q9R1A7). The experiment in a line: qHTS assay for small molecule activators of the rat pregnane X receptor (rPXR) signaling pathway (AID 651751; call rule not given here; note: 0% is about no effect). As to conditions: rPXR reporter cells, luciferase (One-Glo), 24 h.
Chain of Nuclear receptor subfamily 1 group I member 2 (Rattus norvegicus) (Q9R1A7 whole entry, looked up): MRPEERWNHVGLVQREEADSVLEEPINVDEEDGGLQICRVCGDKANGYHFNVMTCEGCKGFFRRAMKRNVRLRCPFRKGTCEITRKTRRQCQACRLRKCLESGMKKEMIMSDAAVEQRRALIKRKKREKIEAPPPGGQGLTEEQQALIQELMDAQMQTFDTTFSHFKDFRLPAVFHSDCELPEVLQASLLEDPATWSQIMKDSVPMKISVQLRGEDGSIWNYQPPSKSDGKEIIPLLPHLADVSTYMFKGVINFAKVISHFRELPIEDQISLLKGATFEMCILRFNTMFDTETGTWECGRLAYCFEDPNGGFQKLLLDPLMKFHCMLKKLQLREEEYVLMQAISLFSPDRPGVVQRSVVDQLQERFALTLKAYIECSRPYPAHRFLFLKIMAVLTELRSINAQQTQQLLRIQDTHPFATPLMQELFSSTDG
Setting [3] is: at 45.9 µM (top of the series), tumour line B.
Where [4] appears, read: at 45.9 µM (top of the series), tumour line D.
Where [5] appears, read: at 46.1 µM (top of the series), tumour line C.
Setting [6] is: at 46 µM (top of the series), tumour line A.

Values joined by “and” are separate entries in the source; they are usually repeats but may differ in a detail not shown here. Equal entries are not always repeated. Values without a mark were called inactive. Results filed as inconclusive are left out. The source holds several records for some structures; these can differ, active in one and inactive in another. Active and inactive are the calls of the source. Unless noted, calls come from the whole dose curve; as a rule, active = well fitted curve in the direction sought with a large enough effect; inconclusive = small, poorly fitted or top-dose-only effect, or another doubt; inactive = no such curve, though single readings can be large; an effect the other way counts as inactive or inconclusive.

With `CCOC(=O)[C@H](CCc1ccccc1)N[C@@H](C)C(=O)N(CC(=O)O)C1Cc2ccccc2C1`, the Potency entry in the assay on PA-1, in the assay with SKOV3, in the assay on Tov-21-G, with Tov112D and in the assay on astro was “inactive” in each case. In addition, the activity, negative = cell killing is -1.19% in assay [1] (setting [3]), -9.08% in assay [1] (setting [4]) and 19.3% in assay [1] (setting [5]).
Take `Nc1c(NC/C=C\COc2cc(CN3CCCCC3)ccn2)c(=O)c1=O`: the Potency entry in the assay on PA-1, with SKOV3, in the assay with Tov-21-G, in the assay with Tov112D and with astro was “inactive” in each case. Also, the activity, negative = cell killing in assay [1] (setting [3]) is -4.69%; in assay [1] (setting [4]), -28.9%; in assay [1] (setting [5]), 3.18%.
For `CC(=O)OCC(=O)Nc1cc(C#N)cc(NC(=O)COC(C)=O)c1Cl`, the Potency entry with PA-1, in the assay on SKOV3, in the assay on Tov-21-G, in the assay on Tov112D and in the assay on astro was “inactive” in each case. Further, the activity, negative = cell killing in assay [1] (setting [3]) is -11%; in assay [1] (setting [4]), -1.03%; in assay [1] (setting [5]), -3.42%.
Turning to `COc1cc(C(=O)OC(COCCC(C)C)CN2CCOCC2)cc(OC)c1OC` (stereo not given), the Potency entry with PA-1, in the assay on SKOV3, with Tov-21-G, in the assay with Tov112D and in the assay with astro was “inactive” throughout. Besides, the activity, negative = cell killing in assay [1] (setting [3]) was -6.94%; in assay [1] (setting [4]) it was -4.84%; in assay [1] (setting [5]), -4.89%.
With `CO/N=C(/C(=O)N[C@@H]1C(=O)N2C(C(=O)[O-])=C(C[n+]3ccn4ncccc43)CS[C@H]12)c1nsc(N)n1`, the Potency entry with PA-1, in the assay with SKOV3, with Tov-21-G, in the assay on Tov112D and in the assay on astro was “inactive” throughout. For the same molecule, the activity, negative = cell killing in assay [1] (setting [3]) is -6.03% and -3.53%; in assay [1] (setting [4]), -11.1% and -14%. Besides, the Potency in assay [1] (tumour line A) is 8.91 µM (active).
As to `O=C(c1ccccc1)c1ccccc1`, the Potency entry in the assay with PA-1, in the assay on SKOV3, in the assay on Tov-21-G, with Tov112D and in the assay with astro was “inactive” in each case. For the same molecule, the activity, negative = cell killing in assay [1] (setting [3]) is 2.19%; in assay [1] (setting [4]) it was 8.55%; in assay [1] (setting [6]) it was -8.04%; in assay [1] (setting [5]), -0.361%. In assay [2], the max response is -0.979% and 2.4%.
Take `CCOC(=O)NNc1nncc2ccccc12`: the Potency entry in the assay with PA-1, in the assay on SKOV3, in the assay on Tov-21-G, in the assay with Tov112D and in the assay with astro was “inactive” each time. Moreover, the activity, negative = cell killing in assay [1] (setting [3]) was -5.14%; in assay [1] (setting [4]) it was -7.16%; in assay [1] (setting [5]) it was -13.4%.
For the molecule `CC(=O)O[C@@H]1C(=O)O[C@@H]2[C@H]1OC(=O)[C@@H]2OC(C)=O`, the Potency entry with PA-1, with SKOV3, with Tov-21-G, in the assay with Tov112D and in the assay with astro was “inactive” in each case. The activity, negative = cell killing is -13.4% in assay [1] (setting [3]), 5.03% in assay [1] (setting [4]) and -4% in assay [1] (setting [5]).
Consider `OC[C@]1(O)OC[C@@H](O)[C@H](O)[C@@H]1O`, for which the Potency result with PA-1, in the assay on SKOV3, in the assay on Tov-21-G, in the assay with Tov112D and with astro was “inactive” throughout. Besides, the activity, negative = cell killing in assay [1] (setting [3]) is 6.45%; in assay [1] (setting [4]), -1.03%; in assay [1] (setting [5]), 12.8%.
For `O=C1[C@@H]2[C@H]3CC[C@H](C3)[C@@H]2C(=O)N1CCCCN1CCN(c2ncccn2)CC1`, the Potency entry with PA-1, in the assay with SKOV3, in the assay on Tov-21-G, in the assay with Tov112D and with astro was “inactive” in each case. In addition, the activity, negative = cell killing was -7.9% in assay [1] (setting [3]) and -10.5% in assay [1] (setting [5]). Besides, in assay [1] (tumour line A), the Potency is 12.6 µM (active).
With `CCCCCC[C@@H](CCC)C(=O)O`, the Potency entry with PA-1, in the assay with SKOV3, in the assay on Tov-21-G, in the assay on Tov112D and in the assay with astro was “inactive” each time. Besides, the results for the activity, negative = cell killing in assay [1] (setting [3]), in assay [1] (setting [4]) and in assay [1] (setting [5]) were -11.8%, -7.11% and -6.46%, respectively.
For the molecule `COc1cc(NS(=O)(=O)c2ccc(N)cc2)nc(C)n1`, the Potency result in the assay on PA-1, in the assay on SKOV3, in the assay on Tov-21-G, with Tov112D and in the assay on astro was “inactive” in each case. For the same molecule, the activity, negative = cell killing in assay [1] (setting [3]) is -1.01%; in assay [1] (setting [4]), -8.58%; in assay [1] (setting [6]), -28.7%; in assay [1] (setting [5]) it was 5.24%.
As for `O=C(O)CCC(=O)OC[C@@H](NC(=O)C(Cl)Cl)[C@H](O)c1ccc([N+](=O)[O-])cc1`, the Potency entry in the assay with PA-1, in the assay with SKOV3, with Tov-21-G, in the assay with Tov112D and in the assay with astro was “inactive” throughout. Further, the figures for the activity, negative = cell killing in assay [1] (setting [3]), in assay [1] (setting [4]) and in assay [1] (setting [5]) were -13.2%, -13.5% and -13.1%, respectively.
As to `O=C(O)/C=C(\CC(=O)O)C(=O)O`, the Potency result with PA-1, in the assay with SKOV3, with Tov-21-G, in the assay on Tov112D and with astro was “inactive” throughout. Further, the figures for the activity, negative = cell killing in assay [1] (setting [3]) and in assay [1] (setting [4]) were -11.5% and -18%, respectively. Besides, the Potency in assay [1] (tumour line A) is 20 µM (active).
